# Data published in publication PMC7862700, “An all-to-all approach to the identification of sequence-specific readers for epigenetic DNA modifications on cytosine”.
# Columns and labels:
# Test in all cases: DAPPL (digital affinity profiling via proximity ligation, sequencing); 10 mM Tris-HCl pH 7.5, 50 mM NaCl, 1 mM DTT, 4% glycerol, room temperature, 30 min; GST-TFs on glutathione beads, 16-mer random dsDNA library, 0.1% formaldehyde crosslink after washing; high values mean tight binding
# [1] = target: T1, FLI1 (Homo sapiens, UniProt Q01543 1-452); conditions: protein: recombinant; tags: N-terminal GST; dsDNA, one strand shown
# T1 sequence: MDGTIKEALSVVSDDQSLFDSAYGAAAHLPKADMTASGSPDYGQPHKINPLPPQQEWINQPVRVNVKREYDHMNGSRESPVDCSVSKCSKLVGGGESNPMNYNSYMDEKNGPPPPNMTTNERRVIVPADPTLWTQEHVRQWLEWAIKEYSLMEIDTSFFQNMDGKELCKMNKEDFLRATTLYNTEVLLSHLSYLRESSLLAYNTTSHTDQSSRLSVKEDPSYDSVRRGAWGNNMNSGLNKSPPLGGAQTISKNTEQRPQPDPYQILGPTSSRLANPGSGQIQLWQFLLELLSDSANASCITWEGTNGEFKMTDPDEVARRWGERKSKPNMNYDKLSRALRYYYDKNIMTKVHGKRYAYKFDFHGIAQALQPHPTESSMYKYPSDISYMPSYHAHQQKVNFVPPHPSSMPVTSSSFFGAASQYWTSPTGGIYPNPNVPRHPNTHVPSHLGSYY
# Outline: (§1)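 Human transcription factors fused to GST were expressed in yeast, captured on glutathione beads, given DNA barcodes and pooled with a GST-only negative control. Pools were incubated with 200 nmole of a 16-mer random double-stranded DNA library in Tris/NaCl/DTT/glycerol buffer at room temperature for 30 min. They were then washed, crosslinked with 0.1% formaldehyde, proximity-ligated (BsaI/T4 ligase, 1 h, 37 °C), PCR-amplified and sequenced on an Illumina NextSeq500. Binding signal is each 6-mer's read frequency for a factor divided by its frequency for the GST control.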
# [2] = target: T2, ELK1 (Homo sapiens, UniProt P19419 1-428); conditions: protein: recombinant; tags: N-terminal GST; dsDNA, one strand shown
# T2 sequence: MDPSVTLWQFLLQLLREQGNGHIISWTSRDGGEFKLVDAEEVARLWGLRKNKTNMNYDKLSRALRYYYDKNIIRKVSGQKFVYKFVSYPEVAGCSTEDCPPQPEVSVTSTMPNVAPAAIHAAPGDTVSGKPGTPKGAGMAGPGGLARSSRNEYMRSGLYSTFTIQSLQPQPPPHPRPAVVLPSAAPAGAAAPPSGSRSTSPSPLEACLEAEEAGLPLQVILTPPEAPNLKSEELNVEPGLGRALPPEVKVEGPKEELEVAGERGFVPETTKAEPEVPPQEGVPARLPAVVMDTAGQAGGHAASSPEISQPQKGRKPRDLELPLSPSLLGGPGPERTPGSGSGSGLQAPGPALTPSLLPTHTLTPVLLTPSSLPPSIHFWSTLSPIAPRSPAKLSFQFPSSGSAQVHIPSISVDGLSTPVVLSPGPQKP
# Outline: as §1
# [3] = target: T3, GABPA (Homo sapiens, UniProt Q06546 1-454); conditions: protein: recombinant; tags: N-terminal GST; dsDNA, one strand shown
# T3 sequence: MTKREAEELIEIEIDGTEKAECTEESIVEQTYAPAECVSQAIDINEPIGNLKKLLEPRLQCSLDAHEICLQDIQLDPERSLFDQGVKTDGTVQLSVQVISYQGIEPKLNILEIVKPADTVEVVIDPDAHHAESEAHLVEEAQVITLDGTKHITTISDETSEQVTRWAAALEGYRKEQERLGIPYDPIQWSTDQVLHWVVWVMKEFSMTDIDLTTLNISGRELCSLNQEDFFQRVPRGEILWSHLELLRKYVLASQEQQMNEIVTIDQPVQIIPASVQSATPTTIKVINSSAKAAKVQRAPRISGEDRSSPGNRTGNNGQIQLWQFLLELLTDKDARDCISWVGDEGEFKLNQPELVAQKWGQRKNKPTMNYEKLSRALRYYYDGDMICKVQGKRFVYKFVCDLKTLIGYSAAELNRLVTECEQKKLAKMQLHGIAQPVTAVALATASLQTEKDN
# Outline: as §1
# [4] = target: T4, ERG (Homo sapiens, UniProt P11308 1-479); conditions: protein: recombinant; tags: N-terminal GST; dsDNA, one strand shown
# T4 sequence: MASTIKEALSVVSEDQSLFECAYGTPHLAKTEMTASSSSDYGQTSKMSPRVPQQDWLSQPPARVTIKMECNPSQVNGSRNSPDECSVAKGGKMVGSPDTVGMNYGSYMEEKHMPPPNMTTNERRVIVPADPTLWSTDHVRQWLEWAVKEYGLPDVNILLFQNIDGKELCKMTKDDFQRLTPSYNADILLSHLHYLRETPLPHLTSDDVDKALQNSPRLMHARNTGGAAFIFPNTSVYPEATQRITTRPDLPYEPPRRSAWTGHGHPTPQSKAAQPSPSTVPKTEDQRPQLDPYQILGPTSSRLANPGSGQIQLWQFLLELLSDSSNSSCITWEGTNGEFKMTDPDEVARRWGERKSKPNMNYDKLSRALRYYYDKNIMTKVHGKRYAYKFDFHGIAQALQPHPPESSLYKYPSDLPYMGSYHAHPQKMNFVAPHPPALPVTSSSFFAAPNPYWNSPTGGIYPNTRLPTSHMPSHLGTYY
# Outline: as §1
# [5] = target: ELF1 (Homo sapiens, UniProt P32519 1-619); conditions: protein: recombinant; tags: N-terminal GST; dsDNA, one strand shown
# ELF1, sequence (P32519 whole entry): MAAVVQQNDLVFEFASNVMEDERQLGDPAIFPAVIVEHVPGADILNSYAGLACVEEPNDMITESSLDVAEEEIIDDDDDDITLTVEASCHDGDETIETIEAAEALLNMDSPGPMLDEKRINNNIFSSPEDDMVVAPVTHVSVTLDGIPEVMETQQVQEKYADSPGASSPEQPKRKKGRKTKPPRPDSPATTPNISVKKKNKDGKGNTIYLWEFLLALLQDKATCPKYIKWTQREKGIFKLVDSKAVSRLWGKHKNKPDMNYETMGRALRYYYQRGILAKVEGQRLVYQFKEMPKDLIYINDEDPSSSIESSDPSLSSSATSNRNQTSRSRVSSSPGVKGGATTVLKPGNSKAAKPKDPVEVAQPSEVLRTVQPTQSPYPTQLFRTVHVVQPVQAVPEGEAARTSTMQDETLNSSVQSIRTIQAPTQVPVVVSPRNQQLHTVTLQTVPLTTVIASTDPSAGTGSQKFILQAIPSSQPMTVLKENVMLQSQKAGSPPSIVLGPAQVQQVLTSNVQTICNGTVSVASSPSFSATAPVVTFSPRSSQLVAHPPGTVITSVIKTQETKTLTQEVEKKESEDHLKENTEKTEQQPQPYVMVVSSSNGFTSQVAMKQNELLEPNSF
# Outline: as §1
# [6] = target: T5, EHF (Homo sapiens, UniProt Q9NZC4 1-300); conditions: protein: recombinant; tags: N-terminal GST; dsDNA, one strand shown
# T5 sequence: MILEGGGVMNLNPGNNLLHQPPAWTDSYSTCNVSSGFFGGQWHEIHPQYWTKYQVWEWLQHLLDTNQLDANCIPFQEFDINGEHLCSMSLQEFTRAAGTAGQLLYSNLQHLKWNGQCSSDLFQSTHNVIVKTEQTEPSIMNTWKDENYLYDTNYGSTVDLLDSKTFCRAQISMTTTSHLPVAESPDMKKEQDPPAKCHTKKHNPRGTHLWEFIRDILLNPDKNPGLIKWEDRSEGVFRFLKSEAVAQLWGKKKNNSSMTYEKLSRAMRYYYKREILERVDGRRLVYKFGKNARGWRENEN
# Outline: as §1
# [7] = target: SPI1 (Homo sapiens, UniProt P17947 1-270); conditions: protein: recombinant; tags: N-terminal GST; dsDNA, one strand shown
# Outline: as §1
# [8] = target: SPIB (Homo sapiens, UniProt Q01892 1-262); conditions: protein: recombinant; tags: N-terminal GST; dsDNA, one strand shown
# SPIB, sequence (Q01892 whole entry): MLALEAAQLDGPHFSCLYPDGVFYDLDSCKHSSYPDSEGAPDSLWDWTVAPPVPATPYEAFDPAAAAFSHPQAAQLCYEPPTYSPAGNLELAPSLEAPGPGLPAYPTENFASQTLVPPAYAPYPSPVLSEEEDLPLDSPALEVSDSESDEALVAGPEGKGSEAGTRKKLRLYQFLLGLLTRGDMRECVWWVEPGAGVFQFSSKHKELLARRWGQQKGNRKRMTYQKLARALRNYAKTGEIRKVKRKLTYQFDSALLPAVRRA
# Outline: as §1
# [9] = target: T6, ELK3 (Homo sapiens, UniProt P41970 1-407); conditions: protein: recombinant; tags: N-terminal GST; dsDNA, one strand shown
# T6 sequence: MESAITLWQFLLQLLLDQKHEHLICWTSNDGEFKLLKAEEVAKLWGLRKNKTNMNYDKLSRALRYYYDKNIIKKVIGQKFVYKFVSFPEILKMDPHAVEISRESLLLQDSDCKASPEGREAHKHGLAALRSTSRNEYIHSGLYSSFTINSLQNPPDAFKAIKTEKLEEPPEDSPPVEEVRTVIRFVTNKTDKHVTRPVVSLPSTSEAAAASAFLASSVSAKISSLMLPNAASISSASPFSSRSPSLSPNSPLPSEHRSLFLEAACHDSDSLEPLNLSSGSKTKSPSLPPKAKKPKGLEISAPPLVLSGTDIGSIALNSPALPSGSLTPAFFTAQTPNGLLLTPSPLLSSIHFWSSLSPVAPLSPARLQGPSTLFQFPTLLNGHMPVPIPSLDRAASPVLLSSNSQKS
# Outline: as §1
# [10] = target: T7, FEV (Homo sapiens, UniProt Q99581 1-238); conditions: protein: recombinant; tags: N-terminal GST; dsDNA, one strand shown
# T7 sequence: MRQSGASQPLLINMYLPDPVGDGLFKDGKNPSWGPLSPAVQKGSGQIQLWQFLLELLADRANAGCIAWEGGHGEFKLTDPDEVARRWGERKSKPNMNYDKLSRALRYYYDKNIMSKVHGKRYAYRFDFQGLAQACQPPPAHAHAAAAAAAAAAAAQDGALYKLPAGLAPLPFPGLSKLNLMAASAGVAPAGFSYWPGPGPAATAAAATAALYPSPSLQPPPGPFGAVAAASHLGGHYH
# Outline: as §1
# [11] = target: ETV5 (Homo sapiens, UniProt P41161 1-510); conditions: protein: recombinant; tags: N-terminal GST; dsDNA, one strand shown
# ETV5, sequence (P41161 whole entry): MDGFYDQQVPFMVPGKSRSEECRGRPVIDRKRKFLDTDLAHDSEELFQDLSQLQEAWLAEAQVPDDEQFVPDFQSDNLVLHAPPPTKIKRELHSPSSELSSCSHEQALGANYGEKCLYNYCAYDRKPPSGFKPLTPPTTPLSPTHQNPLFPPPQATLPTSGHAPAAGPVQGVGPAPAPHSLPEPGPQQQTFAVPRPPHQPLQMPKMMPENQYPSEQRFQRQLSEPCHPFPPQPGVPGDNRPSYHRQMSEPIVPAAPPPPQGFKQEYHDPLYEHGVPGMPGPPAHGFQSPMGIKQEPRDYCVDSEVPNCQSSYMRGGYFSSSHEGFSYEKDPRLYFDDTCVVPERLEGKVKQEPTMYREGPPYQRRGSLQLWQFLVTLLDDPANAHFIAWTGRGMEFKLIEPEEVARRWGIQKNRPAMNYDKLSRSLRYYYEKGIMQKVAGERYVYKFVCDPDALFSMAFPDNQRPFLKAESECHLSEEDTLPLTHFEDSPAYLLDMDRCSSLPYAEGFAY
# Outline: as §1
# [12] = target: HSF1 (Homo sapiens, UniProt Q00613 1-529); conditions: protein: recombinant; tags: N-terminal GST; chain copies: 3; dsDNA, one strand shown
# HSF1, sequence (Q00613 whole entry): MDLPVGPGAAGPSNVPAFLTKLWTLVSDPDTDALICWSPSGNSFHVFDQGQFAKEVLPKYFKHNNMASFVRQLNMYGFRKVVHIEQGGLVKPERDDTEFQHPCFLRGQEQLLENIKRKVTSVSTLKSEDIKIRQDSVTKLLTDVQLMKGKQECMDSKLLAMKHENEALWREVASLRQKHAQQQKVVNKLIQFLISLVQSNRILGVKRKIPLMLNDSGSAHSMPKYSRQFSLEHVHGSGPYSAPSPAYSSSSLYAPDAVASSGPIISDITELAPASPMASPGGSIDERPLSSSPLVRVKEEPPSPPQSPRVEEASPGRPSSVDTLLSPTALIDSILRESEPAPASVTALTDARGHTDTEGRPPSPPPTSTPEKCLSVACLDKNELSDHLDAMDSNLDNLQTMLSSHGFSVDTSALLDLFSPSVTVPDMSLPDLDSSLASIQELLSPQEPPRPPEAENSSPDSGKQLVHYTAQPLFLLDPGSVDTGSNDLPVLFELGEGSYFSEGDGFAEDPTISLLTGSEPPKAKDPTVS
# Outline: as §1
# [13] = target: T8, SPIC (Homo sapiens, UniProt Q8N5J4 1-248); conditions: protein: recombinant; tags: N-terminal GST; dsDNA, one strand shown
# T8 sequence: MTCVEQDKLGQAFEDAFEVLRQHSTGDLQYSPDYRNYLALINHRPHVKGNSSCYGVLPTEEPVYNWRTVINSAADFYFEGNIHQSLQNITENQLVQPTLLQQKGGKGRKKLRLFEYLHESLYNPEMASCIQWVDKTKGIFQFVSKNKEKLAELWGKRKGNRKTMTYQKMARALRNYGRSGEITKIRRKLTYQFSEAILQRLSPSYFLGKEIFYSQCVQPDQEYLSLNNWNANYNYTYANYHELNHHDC
# Outline: as §1
# [14] = target: ELF4 (Homo sapiens, UniProt Q99607 1-663); conditions: protein: recombinant; tags: N-terminal GST; dsDNA, one strand shown
# ELF4, sequence (Q99607 whole entry): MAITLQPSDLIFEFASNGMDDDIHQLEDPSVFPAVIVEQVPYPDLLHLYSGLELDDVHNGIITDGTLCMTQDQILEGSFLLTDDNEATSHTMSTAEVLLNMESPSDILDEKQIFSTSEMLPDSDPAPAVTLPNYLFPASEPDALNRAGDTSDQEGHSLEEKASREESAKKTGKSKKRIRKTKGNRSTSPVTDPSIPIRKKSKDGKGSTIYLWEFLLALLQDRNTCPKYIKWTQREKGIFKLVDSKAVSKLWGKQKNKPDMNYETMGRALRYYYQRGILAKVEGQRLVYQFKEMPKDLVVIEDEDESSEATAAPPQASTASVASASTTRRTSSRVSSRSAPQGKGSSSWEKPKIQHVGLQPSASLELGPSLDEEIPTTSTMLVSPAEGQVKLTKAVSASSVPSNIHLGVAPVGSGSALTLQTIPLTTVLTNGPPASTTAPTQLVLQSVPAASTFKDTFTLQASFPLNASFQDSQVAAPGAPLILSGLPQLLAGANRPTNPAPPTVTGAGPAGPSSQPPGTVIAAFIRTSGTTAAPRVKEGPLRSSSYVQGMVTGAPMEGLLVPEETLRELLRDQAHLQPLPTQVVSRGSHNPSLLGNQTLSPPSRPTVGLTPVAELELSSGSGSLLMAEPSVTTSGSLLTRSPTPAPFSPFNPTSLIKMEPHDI
# Outline: as §1
# [15] = target: T9, ELK4 (Homo sapiens, UniProt P28324-2 1-405); conditions: protein: recombinant; tags: N-terminal GST; dsDNA, one strand shown
# T9 sequence: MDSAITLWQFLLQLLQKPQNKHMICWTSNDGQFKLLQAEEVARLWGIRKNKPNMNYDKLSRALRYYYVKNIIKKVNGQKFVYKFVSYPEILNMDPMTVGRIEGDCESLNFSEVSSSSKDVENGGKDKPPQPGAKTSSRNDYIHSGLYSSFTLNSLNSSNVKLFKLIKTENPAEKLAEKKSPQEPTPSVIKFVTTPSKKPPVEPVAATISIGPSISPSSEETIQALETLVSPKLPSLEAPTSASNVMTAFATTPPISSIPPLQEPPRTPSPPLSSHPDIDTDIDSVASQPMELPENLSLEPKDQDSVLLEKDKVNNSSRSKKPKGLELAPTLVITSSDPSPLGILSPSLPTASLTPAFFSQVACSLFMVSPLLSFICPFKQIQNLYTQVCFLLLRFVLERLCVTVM
# Outline: as §1
# [16] = target: T10, ETV2 (Homo sapiens, UniProt O00321 1-342); conditions: protein: recombinant; tags: N-terminal GST; dsDNA, one strand shown
# T10 sequence: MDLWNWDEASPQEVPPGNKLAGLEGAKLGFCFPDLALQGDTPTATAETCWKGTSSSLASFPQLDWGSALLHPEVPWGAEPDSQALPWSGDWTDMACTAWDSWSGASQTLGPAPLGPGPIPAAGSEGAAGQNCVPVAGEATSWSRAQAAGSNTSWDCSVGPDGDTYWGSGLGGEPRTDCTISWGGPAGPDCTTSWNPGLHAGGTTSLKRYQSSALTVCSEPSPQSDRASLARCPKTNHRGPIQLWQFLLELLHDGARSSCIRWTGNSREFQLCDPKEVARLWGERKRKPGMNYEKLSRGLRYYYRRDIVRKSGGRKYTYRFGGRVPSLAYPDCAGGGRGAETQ
# Outline: as §1
# [17] = target: T11, ELF3 (Homo sapiens, UniProt P78545 1-371); conditions: protein: recombinant; tags: N-terminal GST; dsDNA, one strand shown
# T11 sequence: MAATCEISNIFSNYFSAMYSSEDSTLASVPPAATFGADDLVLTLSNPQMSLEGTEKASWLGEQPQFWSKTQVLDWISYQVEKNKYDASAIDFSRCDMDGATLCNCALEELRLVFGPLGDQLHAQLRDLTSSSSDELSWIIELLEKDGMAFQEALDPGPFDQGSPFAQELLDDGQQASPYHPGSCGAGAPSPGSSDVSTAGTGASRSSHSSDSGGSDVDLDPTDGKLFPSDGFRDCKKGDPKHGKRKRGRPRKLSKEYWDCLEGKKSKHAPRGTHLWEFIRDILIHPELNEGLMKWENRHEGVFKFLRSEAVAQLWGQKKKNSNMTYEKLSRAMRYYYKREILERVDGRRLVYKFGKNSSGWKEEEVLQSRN
# Outline: as §1
# [18] = target: CRX (Homo sapiens, UniProt O43186 1-299); conditions: protein: recombinant; tags: N-terminal GST; dsDNA, one strand shown
# CRX, sequence (O43186 whole entry): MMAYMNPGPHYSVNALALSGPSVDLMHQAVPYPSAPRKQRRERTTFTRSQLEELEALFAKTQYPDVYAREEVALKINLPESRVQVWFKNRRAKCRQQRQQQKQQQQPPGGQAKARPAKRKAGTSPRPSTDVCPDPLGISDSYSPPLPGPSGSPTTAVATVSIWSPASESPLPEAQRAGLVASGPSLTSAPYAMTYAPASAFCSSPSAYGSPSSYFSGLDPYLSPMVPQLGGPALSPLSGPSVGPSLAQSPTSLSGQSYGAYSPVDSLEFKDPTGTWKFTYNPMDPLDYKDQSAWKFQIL
# Outline: as §1
# [19] = target: ETV1 (Homo sapiens, UniProt P50549 1-477); conditions: protein: recombinant; tags: N-terminal GST; dsDNA, one strand shown
# ETV1, sequence (P50549 whole entry): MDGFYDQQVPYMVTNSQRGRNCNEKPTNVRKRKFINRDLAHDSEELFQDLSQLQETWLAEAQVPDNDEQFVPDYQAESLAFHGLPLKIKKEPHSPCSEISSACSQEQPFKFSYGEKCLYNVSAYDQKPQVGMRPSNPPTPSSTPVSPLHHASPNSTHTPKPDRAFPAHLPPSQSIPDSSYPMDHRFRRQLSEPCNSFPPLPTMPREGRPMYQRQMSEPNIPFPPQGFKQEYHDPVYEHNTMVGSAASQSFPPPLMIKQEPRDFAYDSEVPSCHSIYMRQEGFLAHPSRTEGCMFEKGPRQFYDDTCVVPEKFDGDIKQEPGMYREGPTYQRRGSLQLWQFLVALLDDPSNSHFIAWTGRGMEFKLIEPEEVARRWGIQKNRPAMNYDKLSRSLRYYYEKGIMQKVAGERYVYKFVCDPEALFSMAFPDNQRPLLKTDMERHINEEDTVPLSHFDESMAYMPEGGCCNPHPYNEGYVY
# Outline: as §1
sequence,measurement,setting,value
ACTTGC,binding signal,[1],"1.46 fold enrichment (6-mer frequency, TF over GST control)"
same,binding signal,[2],"1.48 fold enrichment (6-mer frequency, TF over GST control)"
same,binding signal,[3],"1.42 fold enrichment (6-mer frequency, TF over GST control)"
same,binding signal,[4],"1.41 fold enrichment (6-mer frequency, TF over GST control)"
same,binding signal,[5],"1.37 fold enrichment (6-mer frequency, TF over GST control)"
same,binding signal,[6],"1.52 fold enrichment (6-mer frequency, TF over GST control)"
same,binding signal,[7],"1.54 fold enrichment (6-mer frequency, TF over GST control)"
same,binding signal,[8],"1.35 fold enrichment (6-mer frequency, TF over GST control)"
same,binding signal,[9],"1.35 fold enrichment (6-mer frequency, TF over GST control)"
same,binding signal,[10],"1.4 fold enrichment (6-mer frequency, TF over GST control)"
same,binding signal,[11],"1.49 fold enrichment (6-mer frequency, TF over GST control)"
same,binding signal,[12],"1.25 fold enrichment (6-mer frequency, TF over GST control)"
same,binding signal,[13],"1.36 fold enrichment (6-mer frequency, TF over GST control)"
same,binding signal,[14],"1.47 fold enrichment (6-mer frequency, TF over GST control)"
same,binding signal,[15],"1.44 fold enrichment (6-mer frequency, TF over GST control)"
same,binding signal,[16],"1.36 fold enrichment (6-mer frequency, TF over GST control)"
same,binding signal,[17],"1.79 fold enrichment (6-mer frequency, TF over GST control)"
same,binding signal,[18],"1.12 fold enrichment (6-mer frequency, TF over GST control)"
same,binding signal,[19],"1.37 fold enrichment (6-mer frequency, TF over GST control)"
